Data as given in PubChem BioAssay (NCI).
“And” between values parts separate entries of the source, which are not always exact repeats. Identical values can stand only once. The panel holds about 83,000 compounds, 20% with a hit somewhere; the sample as a whole holds those more often.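 Negative percent growth values reflect cell death: -40 means 40% of the cells present at the start died, and -100 means all died.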 A number with no mark means an inactive call. The source made the active and inactive calls. The calls were made as follows: active = growth percent below 10; inactive = the rest.

Tested on: MDA-MB-468 breast
Test: NCI-60 one-dose screen, 48 h (100 = growth as untreated, 0 = no growth, -100 = all killed)
Details: 10 µM unless noted

Row | Compound | growth
1 | O=Nc1ccc(O)cc1 | 78.3% and 93.9%
2 | COc1ccc2c(c1)C(=O)c1c-2c(OCCN(C)C)nc2cc(OC)c(OC)cc12 | 81.6%
3 | CCN(CC)c1cn(-c2ccc(S(N)(=O)=O)cc2)nn1 | 91.9%
4 | O=C(Nc1cccc2ccccc12)c1cc2c(cc1Br)OCO2 | 95.4%
5 | O=C(c1ccccc1)N1N=C(c2ccc(-n3ccc(C(F)(F)F)n3)c(F)c2)CC1c1ccc[nH]1 (centres undefined) | 108%
6 | COc1cccc2c1O/C(=C\c1ncc([N+](=O)[O-])n1C)C2=O | 19%
7 | Cc1[nH]c(C(=O)Nc2ccccc2OCc2cccc(C(=O)N3CCC[C@@H](N)C3)c2)c(Cl)c1Cl | -74% (active)
8 | N#C/C=C(\c1ccc([N+](=O)[O-])cc1)n1nnc2cc(Cl)c(Cl)cc21 | -47.4% (active)
9 | O=c1c2c(O)cccc2oc2c3c(cc(O)c12)O[C@H]1OC=C[C@@H]31 | 30.2%
10 | O=C1/C(=C/c2ccccc2)CN(CCC(=O)N2C/C(=C\c3ccccc3)C(=O)/C(=C/c3ccccc3)C2)C/C1=C\c1ccccc1 | 66.9%
11 | Cn1ccc2c1CC1CN(Cc3ccco3)C(=O)C1C2C(=O)O (centres undefined) | 104%
12 | O=C(c1ccc(O)cc1)[C@@H]1[C@@H]2CCCN2[C@@]2(C(=O)N(C(=O)c3ccc(F)cc3)c3ccccc32)[C@H]1c1ccc(F)cc1 | 92.4%
13 | C#CCOc1ccc(/C=N/Nc2nc(-c3cc(Cl)ccc3Cl)cs2)cc1 | 25.9%
14 | Nc1ccccc1NC(=O)c1ccc(CN2CCC/C(=C\c3cccc(Cl)c3)C2=O)cc1 | -10.1% (active)
15 | CC(=O)Nc1ccc(C(=O)/C=C/c2ccccc2)cc1 | 90.8%
16 | CC(=O)Nc1nc(C)c(C(=O)N/N=C/N2CCOCC2)s1 | 116%
17 | COc1ccc(C(=O)Nc2nc(-c3ccc(Cl)cc3)cs2)cc1 | 95.9%

Row | Compound | growth
18 | C#COc1cccc(Nc2c(C#N)cnc3ncc(NC(=O)CCl)cc23)c1 | 3.39% [6.25 µM] (active)
19 | CCOC(=O)c1c(Nc2ccccc2)nn2c(-c3ccc(OC)c(OC)c3)ccnc12 | 37.7%
20 | C/C(=C(/c1ccc(O)cc1)c1ccc(OCCN2CCCC2)cc1)c1ccccc1 | 34.7%
21 | Cc1ccc(-c2noc(C)n2)cc1 | 101%
22 | COc1cc(/C=C2\C(=O)N(CCOc3cc(O)c4c(=O)cc(-c5ccccc5)oc4c3)c3ccccc32)cc(OC)c1O | 89.6%
23 | O=C1c2ccccc2C23C(=C(c4cncnc4)c4ccccc42)CCCN13 (centres undefined) | 93.3%
24 | COc1ccc2nc3cc(Cl)ccc3c(Nc3ccc(O)cc3)c2c1 | 46%
25 | COc1ccc(/C=C2\COc3ccc(O)c(O)c3C2=O)cc1 | -8.03% (active)
26 | O=C1CCNC1 | 107%
27 | CN(C)C(C)(C)CC(C)(C)C | 116%
28 | CNc1ccc(Nc2cccc(C)c2)c2c1C(=O)c1ccccc1C2=O | -13.1% (active)
29 | Cc1nc2cnc(N)c(C#Cc3cncc(C(=O)Nc4ccc(CN5CCN(C)CC5)c(C(F)(F)F)c4)c3)c2nc1C | 55.8%
30 | O=[N+]([O-])c1c(O)c(Cl)cc(Cl)c1Cl | 91.2%
31 | CCN(CC)CC[n+]1cc2cc(OC)c(OC)cc2c2ccc3cc4c(cc3c21)OCO4 | -27% (active)
32 | CCCCCCCCCCCCCCCCCCSC1=CC(=O)C(OC)=C(OC)C1=O | 105%
33 | O=C(Nc1cccc2[nH]c(C(F)(F)F)nc12)c1ccc(-n2cnnn2)cc1 | 80%
34 | CC1=NCC2NC(=O)NC(C)=C12 (centres undefined) | 92.3%
